{"source": "the supplement of paper PMC11865577", "system": "SARS-CoV-2 low-rank motif (SARS-low)", "assay": "normalised indicator fluorescence (fraction of RNA + indicator signal without compound); higher = less displacement of indicator (weaker competition)", "details": "compound concentration: 5 uM, 30 min", "summary_of_the_method": "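Displacement screen in 96-well plates: TO-PRO-1 or TO-PRO-3 indicator with RNA in 20 mM phosphate pH 7.0, 20 mM NaCl, 80 mM KCl. Each compound was added as 0.25 μL of 1 mM DMSO stock (about 5 uM final), and fluorescence was read after 30 min on an Infinite 200 PRO (excitation 485 or 620 nm). Values are indicator fluorescence after subtracting the buffer-plus-indicator blank, divided by the no-compound RNA-plus-indicator signal. Each is the mean of two independent experiments.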", "key": {"[1]": {"details": "indicator: TO-PRO-1 0.1 uM, RNA concentration: 0.1 uM"}, "[2]": {"details": "indicator: TO-PRO-3 0.5 uM, RNA concentration: 0.5 uM"}}, "note": "Where a name gives a salt, the structure may show the parent alone.", "data": [{"smiles": "C[C@H]1[C@H](C)CC[C@]2(C(=O)O[C@@H]3O[C@H](CO[C@@H]4O[C@H](CO)[C@@H](O[C@@H]5O[C@H](C)[C@H](O)[C@@H](O)[C@H]5O)[C@H](O)[C@H]4O)[C@@H](O)[C@H](O)[C@H]3O)CC[C@]3(C)C(=CC[C@@H]4[C@@]5(C)C[C@@H](O)[C@H](O)[C@@](C)(CO)[C@@H]5CC[C@]43C)[C@H]12", "note": "[Asiaticoside]", "values": [{"measurement": "normalised indicator fluorescence", "setting": "[1]", "result": 1.05}, {"measurement": "normalised indicator fluorescence", "setting": "[2]", "result": 1.3}]}, {"smiles": "COc1ccc(C(=C2C(=O)Nc3ccccc32)c2ccc(OC)cc2)cc1", "values": [{"measurement": "normalised indicator fluorescence", "setting": "[1]", "result": 1.38}, {"measurement": "normalised indicator fluorescence", "setting": "[2]", "result": 1.17}]}, {"smiles": "O=c1c(O)c(-c2ccccc2)oc2cc(O)cc(O)c12", "note": "[Galangin]", "values": [{"measurement": "normalised indicator fluorescence", "setting": "[1]", "result": 1.12}, {"measurement": "normalised indicator fluorescence", "setting": "[2]", "result": 1.28}]}, {"smiles": "O=c1c(O)c(-c2cc(O)c(O)c(O)c2)oc2cc(O)cc(O)c12", "note": "[Myricetin]", "values": [{"measurement": "normalised indicator fluorescence", "setting": "[1]", "result": 0.808}, {"measurement": "normalised indicator fluorescence", "setting": "[2]", "result": 0.0645}]}, {"smiles": "COC1=CC(=O)c2ccccc2C1=O", "note": "[2-Methoxynaphthoquinone]", "values": [{"measurement": "normalised indicator fluorescence", "setting": "[1]", "result": 1.19}, {"measurement": "normalised indicator fluorescence", "setting": "[2]", "result": 1.12}]}, {"smiles": "N=C(NCCCCCCNC(=N)NC(=N)Nc1ccc(Cl)cc1)NC(=N)Nc1ccc(Cl)cc1", "note": "[Chlorhexidine hydrochloride]", "values": [{"measurement": "normalised indicator fluorescence", "setting": "[1]", "result": 1.01}, {"measurement": "normalised indicator fluorescence", "setting": "[2]", "result": 1.01}]}, {"smiles": "CN(NC(=O)CC(=O)NN(C)C(=S)c1ccccc1)C(=S)c1ccccc1", "note": "[Elesclomol]", "values": [{"measurement": "normalised indicator fluorescence", "setting": "[1]", "result": 1.17}, {"measurement": "normalised indicator fluorescence", "setting": "[2]", "result": 1.25}]}, {"smiles": "Cc1cc(C(C)(C)C)c(O)c(C(C)(C)C)c1", "values": [{"measurement": "normalised indicator fluorescence", "setting": "[1]", "result": 1.26}, {"measurement": "normalised indicator fluorescence", "setting": "[2]", "result": 1.23}]}, {"smiles": "CC(=O)c1ccc(S(=O)(=O)NC(=O)NC2CCCCC2)cc1", "note": "[Acetohexamide]", "values": [{"measurement": "normalised indicator fluorescence", "setting": "[1]", "result": 0.998}, {"measurement": "normalised indicator fluorescence", "setting": "[2]", "result": 1.12}]}, {"smiles": "Oc1cc(O)c2c(c1)O[C@H](c1ccc(O)c(O)c1)[C@@H](O)C2", "note": "[(+)-Catechin Hydrate]", "values": [{"measurement": "normalised indicator fluorescence", "setting": "[1]", "result": 0.966}, {"measurement": "normalised indicator fluorescence", "setting": "[2]", "result": 1.16}]}, {"smiles": "CC(=O)CCCCn1c(=O)c2c(ncn2C)n(C)c1=O", "note": "[Pentoxifylline]", "values": [{"measurement": "normalised indicator fluorescence", "setting": "[1]", "result": 1.23}, {"measurement": "normalised indicator fluorescence", "setting": "[2]", "result": 1.05}]}, {"smiles": "CNc1ccc([N+](=O)[O-])c(Nc2ccc3[nH]ncc3c2)n1", "values": [{"measurement": "normalised indicator fluorescence", "setting": "[1]", "result": 1.01}, {"measurement": "normalised indicator fluorescence", "setting": "[2]", "result": 1.14}]}, {"smiles": "N#CC(c1ccnc(OCc2ccc(CN3CCOCC3)cc2)n1)c1nc2ccccc2s1", "note": "(configuration not stated)", "values": [{"measurement": "normalised indicator fluorescence", "setting": "[1]", "result": 1.59}, {"measurement": "normalised indicator fluorescence", "setting": "[2]", "result": 0.556}]}, {"smiles": "O=C1c2c(O)cc(O)cc2OC(c2ccc(O)c(O)c2)C1O", "note": "(configuration not stated) [Taxifolin]", "values": [{"measurement": "normalised indicator fluorescence", "setting": "[1]", "result": 1.25}, {"measurement": "normalised indicator fluorescence", "setting": "[2]", "result": 1.31}]}, {"smiles": "C[S+]([O-])c1ccc(-c2nc(-c3ccc(F)cc3)c(-c3ccncc3)[nH]2)cc1", "note": "(configuration not stated)", "values": [{"measurement": "normalised indicator fluorescence", "setting": "[1]", "result": 1.04}, {"measurement": "normalised indicator fluorescence", "setting": "[2]", "result": 0.92}]}, {"smiles": "CN1CCN(c2ccc(C(=O)Nc3n[nH]c4ccc(Cc5cc(F)cc(F)c5)cc34)c(NC3CCOCC3)c2)CC1", "note": "[Entrectinib]", "values": [{"measurement": "normalised indicator fluorescence", "setting": "[1]", "result": 1.16}, {"measurement": "normalised indicator fluorescence", "setting": "[2]", "result": 1.39}]}, {"smiles": "O=C(O)C(O)Cc1ccc(O)c(O)c1", "note": "(configuration not stated) [Sodium Danshensu]", "values": [{"measurement": "normalised indicator fluorescence", "setting": "[1]", "result": 0.934}, {"measurement": "normalised indicator fluorescence", "setting": "[2]", "result": 0.931}]}, {"smiles": "CCNC(=O)c1noc(-c2cc(C(C)C)c(O)cc2O)c1-c1ccc(CN2CCOCC2)cc1", "note": "[Luminespib]", "values": [{"measurement": "normalised indicator fluorescence", "setting": "[1]", "result": 1.01}, {"measurement": "normalised indicator fluorescence", "setting": "[2]", "result": 1.09}]}, {"smiles": "NC(=O)c1ccccc1Nc1ccnc(Nc2cccc(O)c2)n1", "values": [{"measurement": "normalised indicator fluorescence", "setting": "[1]", "result": 1.1}, {"measurement": "normalised indicator fluorescence", "setting": "[2]", "result": 1.06}]}, {"smiles": "C[C@@H]1O[C@@H](O[C@H]2[C@H](Oc3cc(O)c4c(c3)O[C@H](c3ccc(O)cc3)CC4=O)O[C@H](CO)[C@@H](O)[C@@H]2O)[C@H](O)[C@H](O)[C@H]1O", "note": "[Naringin]", "values": [{"measurement": "normalised indicator fluorescence", "setting": "[1]", "result": 1.14}, {"measurement": "normalised indicator fluorescence", "setting": "[2]", "result": 1.13}]}, {"smiles": "O=C1O[C@H]([C@@H](O)CO)C(O)=C1O", "note": "[L(+)-Ascorbic acid]", "values": [{"measurement": "normalised indicator fluorescence", "setting": "[1]", "result": 1.18}, {"measurement": "normalised indicator fluorescence", "setting": "[2]", "result": 1.24}]}, {"smiles": "O=C(O)/C=C/c1ccc(Cn2ccnc2)cc1", "note": "[Ozagrel]", "values": [{"measurement": "normalised indicator fluorescence", "setting": "[1]", "result": 1.09}, {"measurement": "normalised indicator fluorescence", "setting": "[2]", "result": 1.21}]}, {"smiles": "CCNC(=O)c1[nH]nc(-c2cc(Cl)c(O)cc2O)c1-c1ccc(OC)cc1", "values": [{"measurement": "normalised indicator fluorescence", "setting": "[1]", "result": 1.25}, {"measurement": "normalised indicator fluorescence", "setting": "[2]", "result": 1.22}]}, {"smiles": "CC(=O)O[C@H]1C[C@@]2(C)[C@@H](C[C@@H](O)[C@H]3[C@@]4(C)CC[C@@H](O)[C@@H](C)[C@@H]4CC[C@@]32C)/C1=C(\\CCC=C(C)C)C(=O)O", "note": "[Sodium fusidate]", "values": [{"measurement": "normalised indicator fluorescence", "setting": "[1]", "result": 1.11}, {"measurement": "normalised indicator fluorescence", "setting": "[2]", "result": 1.04}]}, {"smiles": "COc1ccc(C2CC(=O)c3c(O)cc(OC4OC(COC5OC(C)C(O)C(O)C5O)C(O)C(O)C4O)cc3O2)cc1OC", "note": "(configuration not stated) [Methyl hesperidin]", "values": [{"measurement": "normalised indicator fluorescence", "setting": "[1]", "result": 1.08}, {"measurement": "normalised indicator fluorescence", "setting": "[2]", "result": 1.37}]}, {"smiles": "Fc1ccc(-c2nc3n(c2-c2ccncc2)CCS3)cc1", "values": [{"measurement": "normalised indicator fluorescence", "setting": "[1]", "result": 1.3}, {"measurement": "normalised indicator fluorescence", "setting": "[2]", "result": 1.15}]}, {"smiles": "COc1nc(-c2ccc3c(c2)OCO3)n(-c2ccc(NC(=O)CSc3ccccc3)cc2)n1", "note": "[SecinH3]", "values": [{"measurement": "normalised indicator fluorescence", "setting": "[1]", "result": 1.55}, {"measurement": "normalised indicator fluorescence", "setting": "[2]", "result": 0.816}]}, {"smiles": "C/C1=C/CC[C@H](C)C(=O)C[C@@H](C(C)C)C(=O)C1", "note": "[Curdione]", "values": [{"measurement": "normalised indicator fluorescence", "setting": "[1]", "result": 1.15}, {"measurement": "normalised indicator fluorescence", "setting": "[2]", "result": 1.1}]}, {"smiles": "Cc1cc(NC(=O)c2cccc(NC(=O)/C=C/CN(C)C)c2)ccc1Nc1nccc(-c2cccnc2)n1", "values": [{"measurement": "normalised indicator fluorescence", "setting": "[1]", "result": 0.999}, {"measurement": "normalised indicator fluorescence", "setting": "[2]", "result": 1.14}]}, {"smiles": "O=C(O)CCc1ccc(O)cc1O", "note": "[Hydroumbellic acid]", "values": [{"measurement": "normalised indicator fluorescence", "setting": "[1]", "result": 1.15}, {"measurement": "normalised indicator fluorescence", "setting": "[2]", "result": 1.15}]}, {"smiles": "CC(C)(O)[C@@H]1CC[C@](C)([C@H]2[C@@H](O)C[C@@]3(C)[C@@H]4C[C@H](O)[C@H]5C(C)(C)[C@@H](O[C@@H]6OC[C@@H](O)[C@H](O)[C@H]6O[C@@H]6O[C@H](CO)[C@@H](O)[C@H](O)[C@H]6O)CC[C@@]56C[C@@]46CC[C@]23C)O1", "note": "[Astragaloside III]", "values": [{"measurement": "normalised indicator fluorescence", "setting": "[1]", "result": 1.03}, {"measurement": "normalised indicator fluorescence", "setting": "[2]", "result": 0.988}]}]}
